Over roughly 110,000 compounds, “z-score” has its median near -0.1; the highest 2% begin near 2. Shown is part of a subset that was picked to be rich in the highest values. Activity calls are given as the source filed them.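 Rule for the calls: active = z-score in the third read window above 3 or below -3; inactive = the rest.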
target: Metabotropic glutamate receptor 8 (Rattus norvegicus) (UniProt P70579); test: rat mGluR8 modulators via GIRK flux, primary screen, cell-based, thallium flux, HTS (AID 488969); conditions: HEK293 rat mGluR8, GIRK (G protein-gated inwardly rectifying potassium channel) thallium flux, FluoZin2; at 10 µM; stronger effect = higher value; submaximal glutamate (EC20) added with thallium
Sequence (P70579 whole entry, looked up): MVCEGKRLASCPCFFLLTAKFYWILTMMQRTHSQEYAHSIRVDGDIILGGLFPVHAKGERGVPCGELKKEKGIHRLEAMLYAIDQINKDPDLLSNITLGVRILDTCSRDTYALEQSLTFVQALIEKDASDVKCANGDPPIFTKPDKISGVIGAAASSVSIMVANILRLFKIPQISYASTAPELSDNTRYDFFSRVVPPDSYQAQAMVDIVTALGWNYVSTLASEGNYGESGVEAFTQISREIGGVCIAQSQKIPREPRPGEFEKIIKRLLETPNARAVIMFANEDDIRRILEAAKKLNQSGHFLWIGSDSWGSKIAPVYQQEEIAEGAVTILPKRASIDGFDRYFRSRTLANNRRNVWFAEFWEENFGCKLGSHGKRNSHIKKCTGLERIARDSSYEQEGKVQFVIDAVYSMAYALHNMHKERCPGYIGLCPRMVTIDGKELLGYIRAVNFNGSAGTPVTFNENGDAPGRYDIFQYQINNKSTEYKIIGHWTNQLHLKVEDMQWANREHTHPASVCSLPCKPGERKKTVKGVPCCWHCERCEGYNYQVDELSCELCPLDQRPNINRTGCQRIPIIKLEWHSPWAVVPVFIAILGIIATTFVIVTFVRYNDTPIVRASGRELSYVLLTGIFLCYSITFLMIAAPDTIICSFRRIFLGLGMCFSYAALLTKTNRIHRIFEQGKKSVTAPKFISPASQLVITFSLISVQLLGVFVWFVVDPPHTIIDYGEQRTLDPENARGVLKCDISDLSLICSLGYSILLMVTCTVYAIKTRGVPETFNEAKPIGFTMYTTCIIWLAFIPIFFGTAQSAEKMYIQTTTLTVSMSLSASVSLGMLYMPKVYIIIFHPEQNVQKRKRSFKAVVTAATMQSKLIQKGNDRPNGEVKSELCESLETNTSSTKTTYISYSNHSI

| SMILES | z-score |
| --- | --- |
| Cc1ccc2nc3ccc(N4CCCCCCC4)nn3c(=O)c2c1 | -0.682 |
| COCC(C)n1c(SCC(=O)NC(=O)Nc2ccc3c(c2)OCCO3)nc2ccccc2c1=O (stereo not given) | -1.25 |
| COc1cccc(C(=O)CSc2nnc(-c3cc(OC)cc(OC)c3)o2)c1 | 0.263 |
| CCCc1nc(SCC(=O)c2ccccc2)c2c(=O)n(C)c(=O)n(C)c2n1 | 0.819 |
| O=C(CSc1nnc(-c2ccccc2)n1-c1ccccc1)N1c2ccccc2Sc2ccccc21 | -1.52 |
| CNC(=S)N/N=C(\C)c1ccc(Cl)s1 | 3.13 (active) |
| Cc1cccc(C(=O)NNC(=O)c2ccccc2)c1 | -0.0133 |
| COC(=O)c1oc2ccc(Br)cc2c1NC(=O)CN1CCN(C)CC1 | 2.22 |
| CCOC(=O)C1=C(C)OC(N)=C(C#N)C1c1cncc(-c2ccc(F)cc2)c1 (stereo not given) | 2.92 |
| O=C(NCC1CCCO1)C1CCN(S(=O)(=O)c2cccc3cccnc23)CC1 (stereo not given) | -0.104 |
| Cc1cc(Nc2ccccc2)n(C(=O)c2ccc(Cl)cc2)n1 | 0.82 |
| O=C(Nc1ccc(OC(F)(F)F)cc1)c1n[nH]c(Cn2cncn2)n1 | -0.0524 |
| CN1CCC(=NNC(=O)C(=O)NC2CCCC2)CC1 | -0.0552 |
| Cc1cc(C(=O)NNC(=S)NCC(C)C)cs1 | 0.377 |
| COC(=O)c1ccc(NC(=S)NC(=O)c2c(Cl)cnn2C)cc1 | 10.1 (active) |
| CCCN1C2=NCCCN2c2ccccc21 | 0.397 |
| C/C(=N/NC(=O)OC(C)(C)C)c1ccco1 | -0.124 |
| CS(=O)(=O)NCC(c1cccnc1)N1CCN(c2ccc(F)cc2)CC1 (stereo not given) | -0.636 |
| Cc1ccc(S(=O)(=O)N2CCOCC2)c2nsnc12 | -0.358 |
| O=C(N1CCOCC1)C12CC3CC(C1)CC(C(=O)N1CCOCC1)(C3)C2 | 0.153 |
| C/C(=N/NC(=O)c1ccc2c(c1)OCO2)c1cccc(NC(=O)C(C)(C)C)c1 | -0.191 |
| Cc1ccccc1CN1CCN(CC(=O)NCc2ccccc2)C1=O | 0.0216 |
| CN(/N=C/c1cccnc1)c1cnn(-c2ccc(F)c(Cl)c2)c(=O)c1Cl | -0.0102 |
| COc1ccc(OC)c(NS(=O)(=O)c2cc(OC)ccc2OC)c1 | -0.0402 |
| COc1cccc(-c2nc(Oc3cc(C)cc(C)c3)c3ccccc3n2)c1O | 0.123 |
| Cc1ccc(NC(=S)NCc2ccccc2)cc1[N+](=O)[O-] | 3.51 (active) |
| Cc1ccc(C(=O)O)cc1S(=O)(=O)N1CCC(C(=O)O)CC1 | 0.299 |

| SMILES | z-score |
| --- | --- |
| COc1cc(/C=N/NC(=O)c2cc3ccccc3cc2O)ccc1OCCN1CCCCC1 | -0.0725 |
| O=C(CSC1=Nc2ccccc2C2=NC(c3ccccc3)C(=O)N12)NCC1CCCO1 (stereo not given) | 2.65 |
| C=CCn1c(CCNC(=O)c2ccccc2F)nnc1SCC(=O)Nc1nc(C)cs1 | 0.0314 |
| C=CCC(NCc1ccco1)c1ccc(OC)cc1OC (stereo not given) | -0.246 |
| NC(=O)c1cccnc1Nc1ccccc1Cl | -0.423 |
| Cc1ccc(Nc2nc(N)c([N+](=O)[O-])c(N3CCOCC3)n2)cc1C | -0.153 |
| O=C(C1CCC(CNS(=O)(=O)c2cccc3cccnc23)CC1)N1CCc2ccccc21 (stereo not given) | -0.0229 |
| COc1ccc(C2c3c(oc4ccccc4c3=O)C(=O)N2c2ccccn2)cc1 (stereo not given) | -0.221 |
| Cc1cc(Cl)c(S(=O)(=O)N2CCCCCC2)cc1OCC(N)=O | 1.66 |
| COc1ccc(CNC(=O)C/C(C)=N/NC(=O)Cc2ccc(OC)c(OC)c2)cc1 | 0.123 |
| COc1ccc(CCNC2=NCC(C)S2)cc1 (stereo not given) | 0.0523 |
| Cc1ccsc1/C=C(\C#N)C(=O)NCc1ccco1 | -0.0871 |
| FC(F)(F)COc1nc(N2CCCCC2)nc(N2CCNCC2)n1 | 2.6 |
| Cc1c(NC(=O)/C(C#N)=C/c2cccs2)c(=O)n(-c2ccccc2)n1C | 0.559 |
| NNC(=O)c1cnn(Cc2ccccc2)c1N | 0.0742 |
| CS(=O)(=O)NCc1csc(-c2ccccc2)n1 | 2.26 |
| CCOc1ccc2nc(NC(=O)CS(=O)(=O)c3ccc(C)cc3)sc2c1 | -0.503 |
| O=C(NN=C1C2CC3CC(C2)CC1C3)c1cc(Cl)ccc1O | 0.0729 |
| COC(=O)C1=C(C)NC(=O)/C1=C\c1cccs1 | -0.512 |
| O=C(Nc1ccc2c(c1)OCCO2)c1ccc2nccnc2c1 | 0.215 |
| NS(=O)(=O)c1ccc(NC(=S)N2CCN(S(=O)(=O)c3ccc(F)cc3)CC2)cc1 | 0.195 |
| COc1ccccc1N1C(N)=NC(N)=NC1(C)C | -0.0746 |
| Cc1cc(NC(=O)CSc2nc3ccsc3c(=O)n2NC(=O)c2ccccc2)no1 | 3.32 (active) |
| CCC(c1nnnn1CCOC)N(Cc1cc2c(C)cc(C)cc2[nH]c1=O)CC1CCCO1 (stereo not given) | -0.203 |
| O=C1CCC([N+](=O)[O-])C(c2ccc(Cl)cc2Cl)N1 (stereo not given) | -0.219 |
| CN1CCN(/C=C2\SC(=S)NC2=O)CC1 | -0.54 |
| CC1CCC(C(=O)NC(C(=O)N2CCc3ccccc3C2)C(C)C)CC1 (stereo not given) | -0.269 |

| SMILES | z-score |
| --- | --- |
| O=c1[nH]c2ccc(Cl)cc2c(-c2ccccc2)c1N1CCN(CCO)CC1 | 0.464 |
| Cc1nc(N2CCOCC2)c(C#N)c2c1COC(C)(C)C2 | -0.387 |
| CCC(C)c1ccc(NC(=S)Nc2ccc(OC)cc2C)cc1 (stereo not given) | 0.0172 |
| CC(C)CC(C(=O)Nc1oc(-c2ccccc2)c(-c2ccccc2)c1C#N)N1C(=O)c2ccccc2C1=O (stereo not given) | -0.151 |
| CNc1nc(SCc2ccccc2Cl)nc2c1CCCC2 | -0.358 |
| Cc1cccc2cc(/C=N/NC(=O)c3ccccc3O)c(Cl)nc12 | 0.0387 |
| CCCCOC(=O)Nc1ccc(C(=O)OCCC)cc1 | 3.09 (active) |
| COC(=O)N/N=C/c1ccc(OCCSc2ccc(Cl)cc2)c(OC)c1 | 0.427 |
| O=C(Cn1c(=O)oc2cc(S(=O)(=O)N3CCCCCC3)ccc21)NC1CCCCCCC1 | -0.034 |
| CN1CCN(S(=O)(=O)c2cccc(C(=O)Nc3nc(-c4ccccc4)cs3)c2)CC1 | -0.528 |
| CC(=O)/C=C/c1ccc2ccccc2n1 | 0.038 |
| Cc1cc(C)cc(NS(=O)(=O)c2ccc(NC(=S)NC(=O)c3cccs3)cc2)c1 | 0.901 |
| COC(=O)Cn1c(=NC(=O)c2ccc(OC)c(OC)c2)sc2cc(OC)ccc21 | -0.167 |
| CCn1c(-c2csc(-c3ccccc3)n2)n[nH]c1=S | 0.398 |
| C/C(CC(O)c1ccc2ccccc2n1)=N/O (stereo not given) | 5.27 (active) |
| O=C(OCC(=O)N1CCc2ccccc21)c1cccc(S(=O)(=O)N2CCCc3ccccc32)c1 | -0.134 |
| O=C(NCCc1ccccc1)c1ccco1 | -0.2 |
| CC1CCN(C(=O)Cc2nn(C)c(=O)c3ccccc23)CC1 | 0.733 |
| CCc1cc(C(N)=O)c(NC(=O)c2ccc(OC)cc2)s1 | 3.98 (active) |
| CC(Oc1ccc(Cl)cc1)C(=O)NNC(=S)NC(=O)c1ccco1 (stereo not given) | 5.62 (active) |
| CN(CC(=O)Nn1cnnc1)S(=O)(=O)c1ccc(Br)cc1 | 4.35 (active) |
| C=CCN(Cc1cccc(OC)c1OC)S(=O)(=O)N(C)C | -0.164 |
| CC(C)NC(=O)c1ccccc1N(Cc1ccccc1)S(C)(=O)=O | 0.373 |
| COc1cccc(CN(C)CC(=O)NC(=O)NCc2ccccc2)c1 | 0.16 |
| CCOC(=O)C(C)Sc1nnc(Cc2cc(=O)[nH]c(=O)[nH]2)n1-c1ccc(OCC)cc1 (stereo not given) | 0.465 |
| CCOC(=O)c1c(-c2ccccc2)oc2ccc(O)c(CN(C)C)c12 | -0.204 |
| CC12CC3(C)CC(C)(C1)CC(C(=O)NC(=S)NC(C)(C)C)(C2)C3 | 0.0601 |

| SMILES | z-score |
| --- | --- |
| O=S(=O)(Nc1cc(Cl)ccc1N1CCCCC1)c1cccs1 | 7.03 (active) |
| CCCn1c(O)c(CN2CCCCC2)c(C)c(C#N)c1=O | -0.183 |
| Cc1cc(NC(=O)C(=O)NCCN2CCN(C(=O)c3cccs3)CC2)ccc1Br | -0.64 |
| CO/N=C/c1ccc(Sc2ccc(C)cc2)c([N+](=O)[O-])c1 | -0.349 |
| COc1ccc(C(OC(=O)c2cccs2)C(=O)NCC2CCCO2)cc1 (stereo not given) | 8.22 (active) |
| CCOc1ccc(N2CC(C(=O)Nc3ccccc3OC)CC2=O)cc1 (stereo not given) | 1.1 |
| CCCCOc1ccc(-c2nnn(CC(=O)NCc3ccco3)n2)cc1 | 2.02 |
| Cc1cc(NC(=O)C(C)Oc2ccc(Cl)cc2Cl)n(-c2ccccc2)n1 (stereo not given) | -0.237 |
| CC(C)n1c(O)c(N=NC(=O)c2ccccc2NS(=O)(=O)c2cccs2)c2ccccc21 | -0.411 |
| CCOC(=O)c1c(C)oc2ccc(O)c(CN(C)C)c12 | 0.911 |
| CC1(C)C2CC=C(/C=N/NC(=O)c3ccc(O)cc3)C1C2 (stereo not given) | -0.0642 |
| Cc1ccc([N+](=O)[O-])cc1NC(=S)NC(=O)c1ccco1 | 7.69 (active) |
| Cc1onc(-c2ccccc2Cl)c1C(=O)Nc1cccc2nsnc12 | 1.17 |
| COc1ccc(/C=C2\CCn3c2nc2cc(C(=O)O)ccc2c3=O)cc1O | -0.197 |
| O=C(NC(=S)Nc1ccc2c(c1)OCCO2)c1ccccc1 | 2.12 |
| CCCCCCn1c2c(c(=N)c3c1CCC3)CCC2 | 1.81 |
| COc1cccc(CNCCc2c[nH]c3ccccc23)c1OCc1ccccc1 | 1.32 |
| O=C(NC(=S)N1CCN(c2ccc([N+](=O)[O-])cc2Cl)CC1)c1ccco1 | 1.05 |
| Cc1ccc(Cn2c(SCC(C)C)nc3c2c(=O)n(C)c(=O)n3C)cc1 | -0.493 |
| Cc1ccc2nc(NC(=O)c3ccc(NS(=O)(=O)c4cccs4)cc3)sc2c1 | 0.062 |
| CC(C)Cn1c(-c2csc3ccccc23)n[nH]c1=S | 0.509 |
| CCOC(=O)NC1(C(F)(F)F)NC(=O)N(C2CCCCC2)C1=O (stereo not given) | 2.9 |
| Cc1cc(/C=N\NC(=O)CC(=O)NC2CCCCC2)c(C)n1-c1cccc(Cl)c1Cl | -0.438 |
| O=C(c1ccc(N2CCN(CCO)CC2)nc1)N1CCOCC1 | 0.0375 |
